Experimental data as given in the supplement of paper PMC10498489.
Out of some 2,300 compounds screened, about 330 (14%) showed activity.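 Rule for the calls: active = median modified Z-score above 1.96; inactive = 1.96 or below.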 The list is a sample of the results.

test system: HepG2 Srxn1-GFP reporter cells (+30 nM CDDO-Me); assay: Srxn1-GFP intensity median modified Z-score relative to plate median; higher = stronger NRF2 / oxidative stress reporter activation, active = hit call of the paper; conditions: 10 µM; exposure time: 24h
Outline: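 In 96-well plates holding 20,000 HepG2 Srxn1-GFP BAC reporter cells per well, compound at 10 μM and an NRF2 activator at 30 nM were added together for 24 h, with DMSO at ≤0.1%, across three replicate plates. After fixation in formaldehyde and Hoechst staining, confocal images were analysed cell by cell for cytoplasmic GFP, and images containing under 100 cells were excluded. Values are replicate medians of the per-plate modified Z-score of GFP intensity, scaled by 1.4826 × median absolute deviation.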

Srxn1-GFP intensity median modified Z-score, active:
CON=C(C(=O)NC1C(=O)N2C(C(=O)O)=C(C[N+]3(C)CCCC3)CSC12)c1csc(=N)[nH]1 (configuration not stated) [euspeclibcmpd504] 35.8
C#CCCCCCCCCCCCC(O)CC(O)CO (configuration not stated) [euspeclibcmpd1458] 4.24
CC=C(C1=CC(=O)C(OC)=CC1=O)c1ccc(OC)cc1 [euspeclibcmpd1441] 5.77
Oc1c(Cl)cc(Cl)c2cccnc12 [euspeclibcmpd537] 2.82

Srxn1-GFP intensity median modified Z-score, inactive:
C[C@@H]1O[C@@H](OC[C@H]2OC(Oc3c(-c4ccc(O)c(O)c4)oc4cc(O)cc(O)c4c3=O)[C@H](O)[C@@H](O)[C@@H]2O)[C@H](O)[C@H](O)[C@H]1O (some centres not stated) [euspeclibcmpd2149] -0.139
COc1cc(=NS(=O)(=O)c2ccc(N)cc2)[nH]c(OC)n1 [euspeclibcmpd399] -0.451
CCCCCN(C)CCC(O)(P(=O)(O)O)P(=O)(O)O [euspeclibcmpd2308] -0.118
CC(CCC(=O)O)[C@H]1CCC2C3CC[C@@H]4C[C@H](O)CC[C@]4(C)C3C[C@H](O)[C@@]21C (some centres not stated) [euspeclibcmpd2112] -0.195
COc1ccc(-c2cc(=O)c3c(O)c(OC)c(OC)c(OC)c3o2)cc1 [euspeclibcmpd2317] 0.184
C[C@]12CCC3c4ccc(O)cc4CCC3C1CC[C@@H]2O (some centres not stated) [euspeclibcmpd115] -0.23
Cc1c(NC(=O)CCc2cccnc2)c(=O)n(-c2ccccc2)n1C 1.03
C#C[C@]1(O)CCC2C3CCc4cc(O)ccc4C3CC[C@@]21C (some centres not stated) [euspeclibcmpd121] 0.17
Cc1cc2nc3c(=O)[nH]c(=O)nc-3n(C[C@@H](O)[C@@H](O)[C@@H](O)CO)c2cc1C [euspeclibcmpd751] -0.238
O=C(O)C(O)[C@H](O)[C@H](O)[C@H](O)[C@H](O)CO (some centres not stated) [euspeclibcmpd2445] -0.00236
CON(C)C(=O)c1ccccc1Nc1cccc(C(F)(F)F)c1 1.46
COc1ccc(-c2c(O)c3c(OC)c4c(cc3oc2=O)OC(C)(C)C=C4)cc1 [euspeclibcmpd1515] 0.81
COC(=O)C[C@H]1C(C)(C)C(=O)C2CC3=C(CC[C@]4(C)C3=CC(=O)O[C@H]4c3ccoc3)[C@@]1(C)C2=O [euspeclibcmpd1591] 0.352
